# Source: PubChem
# This is a sample that favours compounds with a hit; in the whole collection about 2.2% have one here.
# TDP-43 yeast inh – TDP-43 toxicity inhibition in yeast | TDP-43 expressing yeast growth rescue, BacTiter-Glo, 24 h | Potency, µM (doses to about 46.1 µM), without a hit: top-dose growth rescue (activation), actives largely listed as activators | 1.8% of 410,000 active; note: % of control where 0% means no effect; nearly all actives have a fitted effect of over 50% in size
#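 Growth rescue of TDP-43-toxic yeast measured as ATP luminescence (BacTiter-Glo). Cells grown to mid-log in raffinose, induced in galactose at OD600=0.02, exposed to compound 24 hr at 30 deg C.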
# FUS suppressor – rescues growth of FUS-expressing yeast; S. cerevisiae FUS-expressing, growth rescue, OD600, 24 h; Potency, µM (doses to about 76.6 µM), usual class: activators; 0.24% of 390,000 active;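 note: plate controls were DMSO vehicle for no effect and reference control for full effect; nearly all actives have a fitted effect of over 55% in size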
#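 Cultures pregrown in 2.5% raffinose medium are shifted to minimal medium containing 2% galactose to express toxic FUS. Compounds are tested at several concentrations. After 24hr at 30C, growth is quantified at 600 nm absorbance.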
# Mito fusion act – inhibitors of mitochondrial division or activators of mitochondrial fusion; S. cerevisiae fusion-defective mutant growth rescue, CellTiterGlo 48 h; Potency, µM (highest dose often 46.1 µM), for inactives: at the top dose growth rescue (activation), most hits filed as activators; 0.23% of 320,000 active; AID 485298; note: % of control where 0% means no effect; nearly all actives have a fitted effect of over 45% in size
#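 Luminescent cell viability in 1536-well qHTS format served as the measure of rescued growth in ts fusion-mutant S. cerevisiae cultured on non-fermentable YPEG for 48 hours at 37C.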
# Abeta rescue – restores growth of yeast expressing A-beta42 peptide | yeast expressing A-beta42, growth rescue, OD600, 48 h; response scale: 0% DMSO, 100% iron-clioquinol control | Potency, µM (highest dose often 46.1 µM), most hits filed as activators | 0.063% of 410,000 active | AID 1347071; note: nearly all actives have a fitted effect of over 55% in size
#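 Yeast growth medium received pinned compounds, then yeast cells expressing toxic A-beta were added; plates incubated at 30 C for 48 hr. Growth read as absorbance at 600 nm, normalized to DMSO and equimolar FeCl3 plus clioquinol controls.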
# aSyn yeast inh – rescues yeast growth from alpha-synuclein toxicity | Yeast expressing alpha-synuclein, growth rescue, BacTiter-Glo, 24 h | Potency, µM (titrated, usually from 46.1 µM), inactives show at the highest dose growth rescue (activation), hits mostly activators | 0.14% of 370,000 active | AID 652106; note: % of control where 0% means no effect; nearly all actives have a fitted effect of over 65% in size
#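 Rescue of yeast growth: cells expressing toxic alpha-synuclein, induced in galactose at OD600 0.02, incubated with compound 24 h at 30 C. ATP luminescence quantified growth; inhibitors of toxicity appear as activators.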
# ERG Ets-DNA blk – ERG Ets/DNA interaction inhibition. fluorescence polarization, His-ERG Ets domain / labelled DNA. AID 624246. Potency, µM (highest dose often 76.9 µM), inactives show at the top dose FP activity, negative = inhibition, hits mostly inhibitors. 0.028% of 370,000 active. P11308; active = well fitted inhibition curve with a large enough effect in the polarisation, with a control signal flat; inconclusive = small, poorly fitted or top-dose-only effect, or effect the other way, or a change in a side signal; inactive = no such curve, though single readings can be large or run the other way; the % refers to the polarisation;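 note: polarization taken with two DNA probes labelled with fluorescein and Texas red; % of control where 0% means no effect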
# Target sequence (P11308 whole entry, looked up, the tested form may be a part): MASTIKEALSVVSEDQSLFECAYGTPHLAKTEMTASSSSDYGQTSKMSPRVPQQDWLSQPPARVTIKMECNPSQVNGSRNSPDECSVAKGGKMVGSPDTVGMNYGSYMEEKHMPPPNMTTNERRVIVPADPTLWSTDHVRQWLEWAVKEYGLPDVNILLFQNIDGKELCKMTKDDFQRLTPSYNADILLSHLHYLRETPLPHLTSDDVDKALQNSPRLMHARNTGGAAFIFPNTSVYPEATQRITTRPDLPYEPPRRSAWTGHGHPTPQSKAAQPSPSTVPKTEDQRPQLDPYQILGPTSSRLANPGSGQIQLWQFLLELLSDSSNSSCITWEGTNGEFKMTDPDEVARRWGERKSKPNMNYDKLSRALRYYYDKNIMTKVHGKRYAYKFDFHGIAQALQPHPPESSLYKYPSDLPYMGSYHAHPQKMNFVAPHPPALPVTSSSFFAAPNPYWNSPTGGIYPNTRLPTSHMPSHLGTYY
#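 His-tagged ERG Ets domain (1 uM in the protein solution; 300mM KCl, 50mM Tris-HCl, 1mM EDTA, 1mM DTT, pH 7.5) received compound, then a probe mix of 5 nM fluorescein-DNA and 100nM Texas-615-DNA. Fluorescence polarization was read for both dyes.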
# Starred values were filed as active, the others as inactive; i = inactive; u = inconclusive; x = not tested or not shown; [ ] = another dose, or the depositor's remark. Unless noted, calls come from the whole dose curve; as a rule, active = well fitted curve in the direction sought with a large enough effect; inconclusive = small, poorly fitted or top-dose-only effect, or another doubt; inactive = no such curve, though single readings can be large; an effect the other way counts as inactive or inconclusive. Potency is the fitted concentration of half-maximal effect.
SMILES,TDP-43 yeast inh,FUS suppressor,Mito fusion act,Abeta rescue,aSyn yeast inh,ERG Ets-DNA blk
CC1CCc2c(sc(NC(=O)C3CCCO3)c2C#N)C1 (centres undefined),27.4%,i,-8.4%,i,-7.9%,-0.1%
Cc1cc(C)c(OCC(=O)OC(C)C(=O)N2CCc3ccccc32)c(C)c1 (centres undefined),22.4µM*,i,11.3%,i,-18.9%,-2.7%
COc1ccccc1C1c2c(ncn(-c3ccccc3)c2=N)Oc2ccc3ccccc3c21 (centres undefined),x,i,x,x,x,x
CC(=O)/C(=N/Nc1cccc(Cl)c1)N1CCOCC1,17.8µM*,i,2.0%,i,12.2%,2.4%
CCN(CC)C(=O)[C@H]1CC(CC(=O)NCC23CC4CC(CC(C4)C2)C3)C(=O)N2CCc3c([nH]c4ccccc34)[C@]12C (some centres undefined),28.2µM*,i,x,i,u,4.1%
O=C(Nc1nc(-c2ccccc2)c(-c2ccccc2)o1)c1ccc(F)cc1,u,i,-5.8%,11.2µM*,u,-12.8%
O=C(O)CC(NS(=O)(=O)c1ccc(Br)s1)c1ccccc1 (centres undefined),17.1%,i,x,i,x,-8.2%
CCC(C(=O)Nc1cc(OC)cc(OC)c1)n1nc(-c2ccc(C)c(C)c2)ccc1=O (centres undefined),28.2µM*,u,x,u,x,-0.6%
Cn1c(=O)c2cc(S(=O)(=O)N3CCN(CCO)CC3)ccc2n(C)c1=O,x,i,x,x,x,x
CC1CN(c2nc3c(c(=O)n(Cc4ccc(Cl)c(Cl)c4)c(=O)n3C)n2C)CC(C)O1 (centres undefined),25.1µM*,u,u,i,9.8%,-0.4%
CC(C)OC(=O)NCCOC(=O)Nc1ccc(Cl)c(Cl)c1,11.2µM*,i,-1.2%,i,9.3%,-6.7%
Cc1ccc(-c2nnc(SCC(=O)N3CCc4ccccc43)o2)cc1,16.9%,i,x,i,x,2.7%
O=C(O)c1cc(C(=O)O)cc(N2C(=O)CSC2=S)c1,14.5%,i,22.4%,i,7.0%,30.0%
COC(=O)c1ccc2nc(-c3cccc(Cl)c3)c(Cc3ccccc3OC)n2c1,35.5µM*,i,x,i,-0.9%,x
Cc1cc(Nc2ccc(C)c(Cl)c2)n2nc(-c3ccccc3)nc2n1,8.6%,i,x,i,x,-0.9%
COc1ccc(OC)c(C(=O)c2coc3ccc(OC(C)=O)cc23)c1,-14.9%[0.397 µM],i,24.4%,i,18.9%,2.3%
O=C(Cn1c2ncccc2c(=O)n1-c1ccccc1)NCc1ccccc1,12.6µM*,i,x,i,x,-3.6%
CCOc1ccc(NCc2cccn2-c2nnc(N3CCC(C(=O)NCCc4ccc(OCC)c(OCC)c4)CC3)s2)cc1,9.5%,u,x,i,x,1.6%
O=C(O)c1ccc(N/N=C/C(Br)=C/c2ccccc2)cc1,11.2µM*,i,-3.4%,i,-29.6%,0.5%
CN(C)C(=O)c1ccc2c(c1)N(CC(=O)NCc1ccccc1Cl)C(=O)C1CCCCN21 (centres undefined),0.0%[9.22 µM],i,x,i,x,1.5%
Cc1ccccc1[C@@]1(C)ON(c2ccccc2C(F)(F)F)C1=O,10.8%,i,-38.3%,i,14.2%,0.4%
COC(=O)C1(C)CCc2cc(OC)ccc2C1=O (centres undefined),-15.2%,i,-2.1%,i,4.3%,0.9%
Cc1ccc(C)c(N2CCN(C(=O)CC3Sc4ccccc4NC3=O)CC2)c1 (centres undefined),22.4µM*,u,13.7%,i,u,4.9%
O=C1/C(=C/c2ccccc2O)SC(=S)N1Cc1cccnc1,12.6µM*,i,0.2%,i,-16.4%,54.7%
O=C(CCc1c[nH]c2ccccc12)OCc1cccc([N+](=O)[O-])c1,u,i,-12.6%,11.2µM*,16.3%,-3.2%
O=C1c2ccccc2C(=O)c2c1cccc2N1CCCC1,14.1µM*,x,18.5%,i,-22.7%,9.1%
